# Active and inactive are the calls of the source.
# Experiments:
# [1] = small molecules captured by biotinylated probe aFSTL3 – biochemical, small-molecule microarray, fluorescence 635/667, stem cell growth factor project, primary screen (AID 1064); conditions: higher = more signal;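 further: measures binding of the biotinylated anti-FSTL3 antibody to printed compounds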
# [2] = binders from COS7 lysate, DM2A8 probe, primary screen, torsin A project, cell lysate, small-molecule microarray, fluorescence 635/667 (AID 1065); conditions: higher = more signal, COS7 lysate expressing mutant human TOR1A
# [3] = small molecules captured by biotinylated probe aFGF2 – biochemical, small-molecule microarray, fluorescence 635/667, stem cell growth factor project, primary screen (AID 1067); conditions: higher = more signal;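 further: measures binding of biotinylated aFGF2 protein to printed compounds on slides; z-score merges feature fluorescence and signal-to-noise across triplicate slides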
# [4] = small molecules captured by biotinylated probe aFGF10 – biochemical, small-molecule microarray, fluorescence 635/667, stem cell growth factor project, primary screen (AID 1071); conditions: higher = more signal;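 further: score merges 667 nm spot intensity and signal to noise from triplicate slides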
# [5] = biological target: Neurogenic locus notch homolog protein 2 (Homo sapiens) (UniProt Q04721); test: small molecules binding Notch2 protein – biochemical, small-molecule microarray, 635 nm fluorescence, stem cell growth factors, primary screen (AID 1073); conditions: higher = more signal
# [6] = biological target: Pro-neuregulin-1, membrane-bound isoform (Homo sapiens) (UniProt Q02297); test: small molecules binding neuregulin-1 protein – biochemical, small-molecule microarray, fluorescence 635/667, psychiatric disease protein project, primary screen (AID 1075); conditions: NRG1 binding, 635 nm fluorescence, higher = more signal;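 further: score combines 667 nm spot fluorescence with signal to noise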
# [7] = system: Neuregulin-1 EGF-like domain; test: small molecules binding NRG1 EGF domain – biochemical, small-molecule microarray, 635 nm fluorescence, primary screen (AID 1081); conditions: higher = more signal;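 further: binding of the protein to compounds printed on small-molecule microarray slides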
# [8] = FRG1 expression reporter modulators in myotubes – cell-based, C2C12 myotubes, firefly/Renilla luciferase, luminescence, FRG1 inhibition for FSHD, primary screen (AID 1084); conditions: FRG1 promoter luciferase, higher = more signal, called active from +8 up or from −8 down
# [9] = small molecules captured by biotinylated probe aFST – biochemical, small-molecule microarray, fluorescence 635/667, stem cell growth factor project, primary screen (AID 1086); conditions: higher = more signal;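 further: score merges 667 nm fluorescence with signal-to-noise of each printed compound spot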
# [10] = binders of probe aHhip on microarray, primary screen, stem cell growth factor project, biochemical, small-molecule microarray, fluorescence 635/667 (AID 1087); conditions: higher = more signal;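 further: score merges spot fluorescence at 667nm with spot signal to noise ratio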
# [11] = system: PRMT1 (protein arginine N-methyltransferase 1); test: small molecules binding arginine methyltransferase PRMT1 – biochemical, small-molecule microarray, 635 nm fluorescence, primary screen (AID 1088); conditions: higher = more signal;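 further: binding of Prmt1 protein to compounds spotted on small-molecule microarray slides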
# [12] = growth effects on S. cerevisiae YJM789 – YJM789 clinical isolate, OD600, 24 h, basal, primary screen (AID 1089); conditions: higher = more signal, called active from +8 up or from −8 down;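 further: growth of clinical yeast isolate S. cerevisiae YJM 789 seeded 1000 cells per well; test concentration not given here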
# [13] = S. pombe growth modifiers, basal conditions – strain 972, OD600, 24 h, no modulator, primary screen (AID 1090);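 further: basal condition with compound alone and no growth modifier present; test concentration not given here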; conditions: S. pombe 972 growth, higher = more signal, called active from +8 up or from −8 down
# [14] = budding yeast growth modifiers under rapamycin – strain BY4716, OD600, 96 h, primary screen (AID 1091); further: test concentration not given here; conditions: S. cerevisiae BY4716 + rapamycin, higher = more signal, called active from +8 up or from −8 down
# [15] = biological target: Torsin-1A-interacting protein 2 (Homo sapiens) (UniProt Q8NFQ8); test: small molecules binding lysate-expressed LULL1 – cell lysate, human LULL1 lysate, 635/667 nm fluorescence, primary screen (AID 1092); conditions: small-molecule microarray, hLULL1 lysate binding, 635 nm fluorescence; higher = more signal;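 further: probe is lysate of COS7 cells overexpressing human LULL1; score merges per-feature 667 nm fluorescence with signal-to-noise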
# [16] = optical density change of DRC41 E. coli – strain DRC41, OD650, 24 h, E. coli filamentation project, primary screen (AID 1093);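 further: MC1000 strain lacking acrAB efflux and sulA so SOS filamentation is blocked; test concentration not given here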; conditions: E. coli DRC41 growth, higher = more signal, called active from +8 up or from −8 down
# [17] = probe aLefty2 binding to arrayed compounds – biochemical, biotinylated probe, 635/667 nm fluorescence, primary screen (AID 1094); conditions: small-molecule microarray, higher = more signal;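 further: score merges spot fluorescence near 667 nm with spot signal-to-noise ratio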
# [18] = system: Noggin (protein binding on small-molecule microarray); test: small molecules binding Noggin protein – biochemical, 635/667 nm fluorescence, primary screen (AID 1095); conditions: 635 nm fluorescence, higher = more signal;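 further: score merges 667 nm feature fluorescence with signal to noise over triplicate slides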
# [19] = biological target: Neurogenic locus notch homolog protein 3 (Homo sapiens) (UniProt Q9UM47); test: small molecules binding NOTCH3 protein – biochemical, 635/667 nm fluorescence, primary screen (AID 1096); conditions: small-molecule microarray, 635 nm fluorescence, higher = more signal
# [20] = probe aEGFR binding to arrayed compounds – biochemical, biotinylated probe, 635/667 nm fluorescence, primary screen (AID 1097); conditions: small-molecule microarray, higher = more signal;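 further: probe is a biotinylated anti-EGFR antibody binding compounds printed on slides; score combines fluorescence near 667 nm and signal to noise of each spot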
# Chain of Neurogenic locus notch homolog protein 3 (Homo sapiens) (Q9UM47 whole entry, looked up): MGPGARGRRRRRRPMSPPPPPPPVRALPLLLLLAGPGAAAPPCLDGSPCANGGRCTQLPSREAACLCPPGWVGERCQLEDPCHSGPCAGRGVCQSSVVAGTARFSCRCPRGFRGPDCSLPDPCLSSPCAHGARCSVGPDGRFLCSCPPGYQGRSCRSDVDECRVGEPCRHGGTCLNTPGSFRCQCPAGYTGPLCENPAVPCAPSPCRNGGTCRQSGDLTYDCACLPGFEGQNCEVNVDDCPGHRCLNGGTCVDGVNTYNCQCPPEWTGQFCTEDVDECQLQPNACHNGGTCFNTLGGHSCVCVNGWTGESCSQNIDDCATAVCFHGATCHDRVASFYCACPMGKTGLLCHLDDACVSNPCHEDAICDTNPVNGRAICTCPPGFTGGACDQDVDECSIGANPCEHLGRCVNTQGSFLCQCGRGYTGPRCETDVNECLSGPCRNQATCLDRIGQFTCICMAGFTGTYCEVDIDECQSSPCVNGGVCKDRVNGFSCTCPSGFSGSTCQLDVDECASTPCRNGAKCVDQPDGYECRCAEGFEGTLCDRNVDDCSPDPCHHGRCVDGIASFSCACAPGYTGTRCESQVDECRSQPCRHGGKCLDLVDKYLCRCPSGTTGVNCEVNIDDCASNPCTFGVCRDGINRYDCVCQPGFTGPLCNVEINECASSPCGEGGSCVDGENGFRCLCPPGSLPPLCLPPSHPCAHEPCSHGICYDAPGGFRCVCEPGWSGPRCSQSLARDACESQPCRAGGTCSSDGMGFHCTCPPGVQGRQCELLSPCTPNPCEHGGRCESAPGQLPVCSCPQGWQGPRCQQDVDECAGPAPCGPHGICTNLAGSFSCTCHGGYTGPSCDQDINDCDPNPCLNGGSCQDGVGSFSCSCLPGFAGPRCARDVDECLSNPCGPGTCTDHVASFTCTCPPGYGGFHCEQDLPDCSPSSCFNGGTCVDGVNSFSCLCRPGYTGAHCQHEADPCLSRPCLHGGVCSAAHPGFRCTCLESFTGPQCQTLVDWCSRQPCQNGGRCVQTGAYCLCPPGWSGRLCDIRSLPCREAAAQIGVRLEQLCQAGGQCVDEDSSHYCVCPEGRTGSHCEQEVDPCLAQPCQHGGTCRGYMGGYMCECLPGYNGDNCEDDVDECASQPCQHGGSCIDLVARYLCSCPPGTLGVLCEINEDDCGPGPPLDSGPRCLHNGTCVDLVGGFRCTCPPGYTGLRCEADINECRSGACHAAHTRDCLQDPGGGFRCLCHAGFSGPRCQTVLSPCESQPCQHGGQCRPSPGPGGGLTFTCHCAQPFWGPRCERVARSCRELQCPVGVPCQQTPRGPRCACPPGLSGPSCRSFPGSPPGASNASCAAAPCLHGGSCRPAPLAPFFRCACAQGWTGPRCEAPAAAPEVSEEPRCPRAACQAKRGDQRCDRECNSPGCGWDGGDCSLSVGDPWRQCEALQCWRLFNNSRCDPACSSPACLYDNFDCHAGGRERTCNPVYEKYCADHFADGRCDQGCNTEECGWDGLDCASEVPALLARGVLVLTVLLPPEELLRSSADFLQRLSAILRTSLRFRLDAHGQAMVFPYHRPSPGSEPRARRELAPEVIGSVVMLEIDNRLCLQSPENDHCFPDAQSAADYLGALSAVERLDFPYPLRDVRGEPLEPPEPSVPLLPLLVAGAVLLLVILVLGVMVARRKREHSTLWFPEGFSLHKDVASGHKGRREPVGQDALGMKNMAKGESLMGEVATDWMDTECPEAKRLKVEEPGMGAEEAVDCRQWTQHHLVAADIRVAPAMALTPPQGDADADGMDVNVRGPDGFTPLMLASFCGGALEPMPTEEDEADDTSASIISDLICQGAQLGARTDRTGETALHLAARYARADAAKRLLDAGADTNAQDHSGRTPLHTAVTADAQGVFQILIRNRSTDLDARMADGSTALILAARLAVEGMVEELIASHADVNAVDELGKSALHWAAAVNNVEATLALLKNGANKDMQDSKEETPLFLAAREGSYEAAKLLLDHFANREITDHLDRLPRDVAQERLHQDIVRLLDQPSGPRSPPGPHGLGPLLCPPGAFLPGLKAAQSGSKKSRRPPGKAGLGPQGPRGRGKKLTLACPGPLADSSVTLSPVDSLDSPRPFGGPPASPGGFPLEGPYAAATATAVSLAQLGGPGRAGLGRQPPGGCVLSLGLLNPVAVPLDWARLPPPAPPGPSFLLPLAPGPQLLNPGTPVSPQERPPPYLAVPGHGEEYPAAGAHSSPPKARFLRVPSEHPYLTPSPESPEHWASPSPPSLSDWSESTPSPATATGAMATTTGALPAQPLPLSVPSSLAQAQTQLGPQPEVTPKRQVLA
# Chain of Torsin-1A-interacting protein 2 (Homo sapiens) (Q8NFQ8 whole entry, looked up): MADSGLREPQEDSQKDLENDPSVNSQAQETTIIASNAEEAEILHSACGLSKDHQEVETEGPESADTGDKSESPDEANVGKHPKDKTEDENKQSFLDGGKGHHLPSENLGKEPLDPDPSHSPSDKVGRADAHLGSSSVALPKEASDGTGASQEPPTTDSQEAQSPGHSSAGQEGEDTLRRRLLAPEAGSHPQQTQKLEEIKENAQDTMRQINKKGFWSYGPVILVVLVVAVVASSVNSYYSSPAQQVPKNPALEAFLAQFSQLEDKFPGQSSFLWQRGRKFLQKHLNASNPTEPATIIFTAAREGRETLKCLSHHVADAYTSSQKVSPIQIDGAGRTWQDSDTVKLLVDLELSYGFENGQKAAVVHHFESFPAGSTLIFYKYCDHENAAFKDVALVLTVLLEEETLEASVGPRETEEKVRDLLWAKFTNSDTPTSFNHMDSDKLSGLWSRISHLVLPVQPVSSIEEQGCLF
# Chain of Pro-neuregulin-1, membrane-bound isoform (Homo sapiens) (Q02297 whole entry, looked up, the tested form may be a part, canonical isoform): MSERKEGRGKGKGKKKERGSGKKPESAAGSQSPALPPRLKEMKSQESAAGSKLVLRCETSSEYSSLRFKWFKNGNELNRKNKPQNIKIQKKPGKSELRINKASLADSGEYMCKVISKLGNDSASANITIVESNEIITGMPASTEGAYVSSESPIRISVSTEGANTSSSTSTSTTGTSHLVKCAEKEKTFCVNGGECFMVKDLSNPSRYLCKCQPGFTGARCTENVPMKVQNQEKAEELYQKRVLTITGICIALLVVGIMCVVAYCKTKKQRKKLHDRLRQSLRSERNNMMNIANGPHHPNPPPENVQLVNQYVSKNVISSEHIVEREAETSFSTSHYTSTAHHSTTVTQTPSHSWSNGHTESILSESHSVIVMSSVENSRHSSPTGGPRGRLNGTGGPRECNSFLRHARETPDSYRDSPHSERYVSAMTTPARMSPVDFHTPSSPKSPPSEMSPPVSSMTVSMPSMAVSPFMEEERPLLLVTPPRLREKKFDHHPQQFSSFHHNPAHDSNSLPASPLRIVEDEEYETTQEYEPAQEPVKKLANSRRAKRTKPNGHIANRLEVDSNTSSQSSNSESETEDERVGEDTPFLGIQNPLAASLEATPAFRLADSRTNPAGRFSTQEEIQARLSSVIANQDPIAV
SMILES,composite z-score [1],composite z-score [2],composite z-score [3],composite z-score [4],composite z-score [5],composite z-score [6],composite z-score [7],z-score [8],composite z-score [9],composite z-score [10],composite z-score [11],z-score [12],z-score [13],z-score [14],composite z-score [15],z-score [16],composite z-score [17],composite z-score [18],composite z-score [19],composite z-score [20]
NCCCC[C@@H]1NC(=O)[C@H]2C[C@@H](C(=O)NCc3ccc(F)cc3)[C@@H](c3ccc(O)cc3)N2C1=O,1.85,0.0239,0.113,0.492,0.531,2.12,1.3,5.15 (inactive),1.75,0.0947,1.3,0.804 (inactive),0.368 (inactive),0.656 (inactive),3.3,-0.656 (inactive),0.726,1.09,0.997,0.149
CC(C)C[C@@H]1NC(=O)[C@H]2C[C@@H](C(=O)NCCCCCCNC(=O)CS)[C@@H](c3ccc(O)cc3)N2C1=O,-0.254,1.62,-0.0297,0.437,0.766,1.22,1.34,1.61 (inactive),0.665,-0.0296,1.54,0.107 (inactive),0.673 (inactive),0.185 (inactive),2.91,0.205 (inactive),-0.101,1.14,0.589,-0.0594
CCCCCCc1nc(-c2ccc(OC)nc2)cc2c1[Si](C(C)C)(C(C)C)OC2,-0.0192,0.456,-0.15,-0.0125,-0.383,-0.151,-0.769,0.366 (inactive),-0.193,0.0306,-0.741,-0.1 (inactive),-0.283 (inactive),-0.218 (inactive),-0.342,-0.647 (inactive),-0.143,-0.374,-0.123,-0.24
[N-]=[N+]=NCc1ccccc1[C@H]1OC(c2ccc(OCCCO)cc2)=N[C@@]1(Cc1ccccc1)C(=O)N1CCOCC1,-0.212,0.768,0.0232,1.15,1.71,1.39,1.21,-0.868 (inactive),1.8,-0.166,1.46,-2.07 (inactive),-0.21 (inactive),-0.0315 (inactive),3.51,-0.522 (inactive),0.254,0.316,1.08,0.266
[N-]=[N+]=NCc1ccccc1C[C@]1(C(=O)NCc2ccccc2)N=C(c2ccc(OCCCO)cc2)O[C@H]1c1ccccc1CN=[N+]=[N-],1.79,0.227,0.14,0.0819,1.13,1.73,1.16,0.976 (inactive),0.654,-0.082,1.37,1.27 (inactive),0.736 (inactive),22.6 (active),3.25,1.79 (inactive),-0.106,-0.243,0.561,0.0506

# Source: PubChem BioAssay
